Sampled rows, rich in hits. Any-hit rate of the full collection: about 7.9%.
HT1080 IDH1KD tx: qHTS for induction of synthetic lethality in tumor cells producing 2HG: qHTS for the HT-1080-IDH1KD cell line; HT-1080 IDH1 knockdown viability, ATP luminescence, 48 h; Potency, µM (series often up to 46.1 µM), for the others: at the highest dose activity, negative = toxicity, usual class: cytotoxic; hit rate 2% among 360,000;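 note: 0% = DMSO wells and -100% = cell-free medium wells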
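Viability of IDH1-knockdown HT-1080 fibrosarcoma cells was assessed by CellTiter-Glo after 48 h at 37 °C with titrated compound; concentration-effect curves were classified by fit quality and response size.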
SW480 rereplic: A quantitative high throughput screen for small molecules that induce DNA re-replication in SW480 colon adenocarcinoma cells; SW480 DNA re-replication, Hoechst DNA content imaging, 48 h; Potency, µM (series often up to 46.1 µM), inactives show at the highest dose re-replication activation, usual class: activators; hit rate 1.8% among 340,000; note: % of control where 0% means no effect; nearly all actives have a fitted effect of over 55% in size
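250 cells/well; 23 nL cpd via pin tool; 48 hr, 37 C, 5% CO2; Hoechst 40 min; imager read of total nuclear intensity, ex 405/em 500-530 nm.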
HT1080-NT tox: qHTS for induction of synthetic lethality in tumor cells producing 2HG: qHTS for the HT-1080-NT fibrosarcoma cell line. Potency, µM (series often up to 46.1 µM), for inactives: at the top dose activity, negative = less viability, actives largely listed as cytotoxic. hit rate 1.6% among 360,000. HT-1080-NT fibrosarcoma viability, CellTiter-Glo ATP luminescence, 48 h;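 note: NT is the 2HG producing partner of a matched IDH1 knockdown line; 0% = DMSO-treated cells and -100% = media-only wells without cells; nearly all actives have a fitted effect of over 55% in size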
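Fibrosarcoma NT cells, 750 per well in 5% FBS RPMI, were exposed to compound for 48 hours. Viability: CellTiter-Glo luminescence.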
KB-V1 MDR tox: qHTS assay for MDR1-selective chemotherapeutics: Primary screen using the drug-selected MDR subline cells KB-V1 | KB-V1 MDR cells viability, CellTiter-Glo, 72 h | Potency, µM (titrated, usually from 46.1 µM), actives largely listed as cytotoxic | hit rate 3.4% among 400,000 | AID 1347076, 2019; note: % is set by controls: 0 for no effect and ±100 for the full control effect; nearly all actives have a fitted effect of over 60% in size
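Potencies derive from concentration-effect curves fitted to normalized luminescence (CellTiter-Glo) of KB-V1 cells treated for 72 h at 37 degrees C in phenol-red-free DMEM containing 10% FBS.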
MCF10A rereplic: A quantitative high throughput screen for small molecules that induce DNA re-replication in MCF 10a normal breast cells; MCF 10A DNA re-replication, Hoechst nuclear intensity, 48 h; hit rate 2.9% among 350,000; Potency, µM (series often up to 46.1 µM), for inactives: at the top dose activity, positive = re-replication, actives largely listed as activators; note: % of control where 0% means no effect; nearly all actives have a fitted effect of over 50% in size
KB-3-1 cytotox: qHTS assay for MDR1-selective chemotherapeutics: Primary screen using the parental adenocarcinoma cell KB-3-1; KB-3-1 viability, CellTiter-Glo ATP luminescence, 72 h; Potency, µM (doses to about 46.1 µM), usual class: cytotoxic; hit rate 1.4% among 400,000; note: % is set by controls: 0 for no effect and ±100 for the full control effect; nearly all actives have a fitted effect of over 60% in size
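KB-3-1 parental drug-naive adenocarcinoma cells in DMEM/10% FBS, incubated 72 h at 37 C with pin-transferred compounds across a concentration series. Viability by CellTiter-Glo luminescence; concentration-response curves fitted after normalization.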
Numbers without * were called inactive; i = inactive; ? = inconclusive; . = no result given; ! = not confirmed by another sample; [ ] = another dose, or the depositor's remark. Calls come from the whole dose curve; as a rule, active = well fitted curve in the direction sought with a large enough effect; inconclusive = small, poorly fitted or top-dose-only effect, or another doubt; inactive = no such curve, though single readings can be large; an effect the other way counts as inactive or inconclusive. Potency is the fitted concentration of half-maximal effect.

SMILES	HT1080 IDH1KD tx	SW480 rereplic	HT1080-NT tox	KB-V1 MDR tox	MCF10A rereplic	KB-3-1 cytotox
CCCNC(=O)CN1CCN(S(=O)(=O)c2ccc(Br)s2)CC1	-3.2%	-5.5%	-1.1%	?	13.8%	i
Cc1onc(-c2ccccc2)c1C(=O)Nc1nc(-c2ccc(F)c(F)c2)cs1	?	?	-25.9%	i	?	i
CC(=O)NCc1ccc(C(=O)CCl)cc1	?	?	-4.8%	i	?	i
Cc1ccc(NC(=O)CSc2nc3ccccc3nc2N2CCOCC2)cc1	-20.7%	?	?	18.4µM*!	10.9%	i
CN(C)c1ccc(C#Cc2ccc3cc(CCCO)oc(=O)c3c2)cc1	-0.8%	4.7%	1.0%	i	?	i
O=C(Cn1cc(C(F)(F)F)ccc1=O)NCCc1ccc(Cl)cc1Cl	?	2.1%	19.7%	i	-5.6%	i
CCCn1c(=O)c(C(=O)NNS(=O)(=O)c2ccc(Cl)cc2)c(O)c2ccccc21	0.9%	-3.5%	1.7%	?	14.6µM*	i
S=c1[nH]nc(-c2cc(-c3ccccc3)n[nH]2)n1/N=C/c1cccc(Cl)c1	-10.8%	?	-8.3%	i	23.1µM*	i
Cc1ccc2c(Cl)c(C(=O)NCc3cccnc3)sc2c1	0.8%	0.8%	-2.0%	14.6µM*	10.7%	i
CCOc1ccc(C2NC(=O)NC(C)=C2C(=O)OC)cc1C (centres undefined)	-12.5%	-1.9%	2.0%	i	4.9%	i
CC(NC(=O)CNC(=O)C1CCCCC1)c1cccc(Cl)c1 (centres undefined)	22.7%	-21.1%	9.2%	i	0.9%	i
Cc1nc(C)c(C(=O)NCCC(c2ccccc2)c2ccccc2)o1	-29.5%	11.7%	-16.5%	8.2µM*	-1.8%	?
CCN(CC)C(=O)CSc1nc2cc3c(cc2c(=O)n1Cc1ccc(OC)cc1)OCO3	-17.5%	4.4%	?	i	5.3%	i
Cn1ncc(Cl)c1C(=O)NCc1ccc(Cl)cc1	-5.5%	?	-1.2%	3.66µM*	-67.5%	?
CCN1CCC(NC(=O)c2cc(OC)c(OC)cc2OC)CC1	-1.6%	-2.8%	-2.8%[9.24 µM]	i	1.4%	i
CCOC(=O)C1(Cc2cccc(OC)c2)CCCN(C(=O)c2ccc(OC)o2)C1 (centres undefined)	18.1%	3.5%	15.2%	?	1.7%	i
COc1cccc(C2c3cc4c(cc3OC(NNC(N)=O)C2C)OCO4)c1O (centres undefined)	6.51µM*	8.2µM*	4.61µM*	4.61µM*	3.26µM*	1.46µM*
O=C(COc1ccc(C(=O)c2ccccc2)cc1)NCc1ccc(F)cc1	2.31µM*	7.31µM*	2.06µM*	?	4.11µM*	?
COc1ccc(C=C(C(=O)c2ccccc2)c2ccccc2)cc1	-0.7%	.	-30.9%	?	.	?
COC(=O)c1ccc(/C=N/Nc2nc(C)c(C)s2)cc1	0.7%	?	0.1%	i	23.1µM*	i
CC1CCCN(S(=O)(=O)c2ccc(NC(=O)[C@@H]3CCCN3C(=O)c3cccs3)cc2)C1 (some centres undefined)	-3.0%	-8.8%	-4.6%	i	22.9%	i
Cn1c(C(=O)N2CCCC(C(=O)NCCCc3ccccc3)C2)cc2sccc21 (centres undefined)	-16.9%	-1.6%	-21.7%	20.6µM*	-5.8%	i
COc1cc([C@@H]2c3cc4c(cc3[C@@H](O)[C@H]3COC(=O)[C@H]23)OCO4)cc(OC)c1O[Si](C)(C)C(C)(C)C	?	-7.3%	?	?	?	5.8µM*
